# According to PubChem BioAssay:
# Inconclusive results are not listed. Active and inactive are the calls of the source.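 How the source made its calls, unless noted: active means normalized viability below 100% at a tested concentration; inactive means the rest.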
# Legend:
# [1] = viability loss in pontine glioma line – cell-based, SU-DIPG-XVII, MIPE5.0, CellTiter-Glo, qHTS, dose response (AID 1347060; cut-off not given, nearly all actives have AC50 up to about 26 µM;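 further: cells exposed to compound for 48 hours before viability readout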); conditions: CellTiter-Glo ATP luminescence
# [2] = viability loss in pontine glioma line – cell-based, SU-DIPG-XIII, MIPE4.0, CellTiter-Glo, qHTS, dose response (AID 1347061; cut-off not given, nearly all actives have AC50 up to about 37 µM;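 further: cells exposed to compound for 48 hours before readout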); conditions: CellTiter-Glo ATP luminescence
# [3] = viability loss in pontine glioma line – cell-based, JHH-DIPG-1, MIPE4.0, CellTiter-Glo, qHTS, dose response (AID 1347062; cut-off not given, nearly all actives have AC50 up to about 27 µM;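 further: cells exposed to compound for two days before readout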); conditions: JHH-DIPG-1 viability, CellTiter-Glo ATP luminescence
# [4] = viability loss in pontine glioma line – cell-based, SU-DIPG-IV, MIPE4.0, CellTiter-Glo, qHTS, dose response (AID 1347063; cut-off not given, nearly all actives have AC50 up to about 30 µM;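 further: compound exposure lasted 48 hours before the viability readout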); conditions: CellTiter-Glo ATP luminescence
# [5] = viability loss in pontine glioma line – cell-based, SU-DIPG-XIII, MIPE5.0, CellTiter-Glo, qHTS, dose response (AID 1347064; cut-off not given, nearly all actives have AC50 up to about 23 µM;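 further: cells exposed to compound for 48 hours before the viability read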); conditions: CellTiter-Glo ATP luminescence
# [6] = viability loss in pontine glioma line – cell-based, SU-DIPG-XXV, MIPE5.0, CellTiter-Glo, qHTS, dose response (AID 1347065; cut-off not given, nearly all actives have AC50 up to about 26 µM;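 further: cells exposed to compound for 48 hours before ATP readout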); conditions: CellTiter-Glo ATP luminescence
# [7] = growth inhibition of DIPG cells – cell-based, MIPE4.0 library, CellTiter-Glo luminescence, qHTS (AID 1347066; cut-off not given, nearly all actives have AC50 up to about 30 µM;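 further: cells exposed to compound for 48 hours before readout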); conditions: SU-DIPG-VI viability, CellTiter-Glo ATP luminescence
# [8] = JHH-DIPG-1 glioma cell viability, MIPE5.0 library, CellTiter-Glo luminescence, qHTS (AID 1347067; cut-off not given, nearly all actives have AC50 up to about 26 µM;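 further: cells exposed to compound for 48 hours before readout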); conditions: JHH-DIPG-1 glioma viability, CellTiter-Glo ATP luminescence
# [9] = growth inhibition of DIPG cells – cell-based, MIPE5.0 library, qHTS (AID 1347068; cut-off not given, nearly all actives have IC50 up to about 30 µM;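 further: cells exposed to compound for 48 hours before viability readout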); conditions: SU-DIPG-XXV viability
# [10] = viability loss with induced miR-34 in A549 – imaging, A549 dox-inducible miR-34, nuclei and caspase counts, primary screen (AID 1347080;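 active means compounds whose cell count with miR-34 switched on is under 0.7 times the count with it off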); conditions: A549 miR-34 inducible, Hoechst nuclei count, 48 h
# [11] = compounds altering HSF1 focus formation in cells – imaging, Selleck Cancer Library (AID 1347162; in the data active means plate-normalised HSF1 focus index below about 0.46); conditions: human cells, HSF1 nuclear foci imaging, at 10 µM; SSMD: measured here: HSF1 foci SSMD mean; cell count: measured here: cell number; plate-normalised HSF1 focus index: stronger effect = lower value
# [12] = MELAS cybrid and Rieske KO viability enhancers – cell-based, MELAS cybrids, Rieske KO mouse fibroblasts, CellTiter-Glo, primary screen (AID 1508586;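 active means mean z-score across replicates of 1.96 or higher in either the MELAS or the Rieske mutant cell line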;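 further: z relative to plate mean and SD of compound and empty wells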); conditions: low glucose
# [13] = drug combination growth inhibition, ovarian cancer – cell-based, oncology-focused library, rucaparib conditional, profiling panel (AID 1508598); conditions: patient-derived ovarian cancer cells, CellTiter-Glo viability, 144 h, stronger effect = lower value
# [14] = growth inhibition, single agent or in combination, cell-based, chromothripsis tumors, cisplatin or BGB combos (AID 1671449; in the data active means inhibition above about 80%;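 further: cells exposed for 96 hours; 0% = vehicle DMSO and 100% = killing by high DMSO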); conditions: LFS_MB_P medulloblastoma cells
# [15] = growth inhibition, single agent and combos, cell-based, chromothripsis tumors, cisplatin or BGB combos (AID 1671450; in the data active means inhibition above about 80%;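 further: cells exposed to compound for four days; 0% = vehicle DMSO and 100% = cell killing by high DMSO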); conditions: HDN33 neuroblastoma cells, stronger effect = higher value
# [16] = growth inhibition, single agents and combos, ICB984, cell-based, cisplatin or BGB combos, synergistic combos for chromothripsis tumors (AID 1671451; call rule not given here;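 further: cells exposed for 96 hours before readout; 0% = vehicle DMSO and 100% = killing by high DMSO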); conditions: ICB984 medulloblastoma cells, drug combinations, stronger effect = higher value
# [17] = growth inhibition, single agents and combos, HTB85, cell-based, BGB or cisplatin IC20 combos, synergistic combos for chromothripsis tumors (AID 1671453; in the data active means inhibition above about 80%;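 further: cells exposed for 96 hours before readout; 0% = vehicle DMSO and 100% = high DMSO killing control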); conditions: HTB85 osteosarcoma cells, drug combinations, stronger effect = higher value
# [18] = growth inhibition, MDA-MB-436, cell-based, BGB or cisplatin combos, synergistic combos for chromothripsis tumors (AID 1671458; call rule not given here;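 further: cells exposed for 96 hours; 0% = vehicle DMSO and 100% = killing by high DMSO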); conditions: MDA-MB-436 breast carcinoma growth inhibition, drug combinations, stronger effect = higher value
# [19] = BT084 cell growth, single and combined drugs, ICGC_MB145, cisplatin and BGB IC40 combos (AID 1671461; in the data active means inhibition above about 80%;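 further: cells exposed to drugs for 96 hours; 0% = vehicle DMSO and 100% = high DMSO full killing control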); conditions: BT084 medulloblastoma cells, drug combinations, stronger effect = higher value
# [20] = RCMB18 cell growth, single agent and combined, cisplatin and BGB IC40 combos (AID 1671462; in the data active means inhibition above about 80%;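 further: cells exposed to compound for four days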); conditions: RCMB18 medulloblastoma cells, stronger effect = higher value
# [21] = stronger effect = lower value, cell number ratio, induced over uninduced
# [22] = measured here: relative caspase fold change +Dox/-Dox
# [23] = measured here: total cells with miR-34 induction, stronger effect = lower value
# [24] = measured here: total cells without miR-34 induction
structure (smiles),measurement,setting,value
CC(=O)Nc1nc(C)c(-c2ccc(Cl)c(S(=O)(=O)NCCO)c2)s1,AC50,[1],10.5 µM (active)
same,AC50,[2],7.43 µM (active)
same,AC50,[3],13.2 µM (active)
same,AC50,[4],2.09 µM (active)
same,AC50,[5],14.8 µM (active)
same,AC50,[6],6.61 µM (active)
same,AC50,[7],2.64 µM (active)
same,AC50,[8],16.6 µM (active)
same,IC50,[9],16.6 µM (active)
same,fold change,[10]; [21],1.06 (inactive)
same,fold change,[10]; [22],0.869
same,cell count,[10]; [23],3490
same,cell count,[10]; [24],3300
same,SSMD,[11],2.06
same,cell count,[11],7480
same,plate-normalised HSF1 focus index,[11],1.13 (inactive)
same,z-score,"[12]; MELAS cybrid survival, CellTiter-Glo 48 h, stronger effect = higher value",-0.084 (inactive)
same,z-score,"[12]; Rieske KO mouse fibroblast survival, CellTiter-Glo 72 h",1.03
same,viability,"[13]; at 0.000305 µM, OCI-C5x cells, with rucaparib 10 µM, 100% = cells with rucaparib alone",113% (inactive)
same,viability,"[13]; at 0.000305 µM, OCI-C5x cells, without rucaparib",119% (inactive)
same,viability,"[13]; at 0.000305 µM, OCI-P5x cells, with rucaparib 20 µM, 100% = cells with rucaparib alone",110% (inactive)
same,viability,"[13]; at 0.000305 µM, OCI-P5x cells, without rucaparib",117% (inactive)
same,viability,"[13]; at 0.00122 µM, OCI-C5x cells, with rucaparib 10 µM, 100% = cells with rucaparib alone",102% (inactive)
same,viability,"[13]; at 0.00122 µM, OCI-C5x cells, without rucaparib",126% (inactive)
same,viability,"[13]; at 0.00122 µM, OCI-P5x cells, with rucaparib 20 µM, 100% = cells with rucaparib alone",85.2% (active)
same,viability,"[13]; at 0.00122 µM, OCI-P5x cells, without rucaparib",107% (inactive)
same,viability,"[13]; at 0.00488 µM, OCI-C5x cells, with rucaparib 10 µM, 100% = cells with rucaparib alone",109% (inactive)
same,viability,"[13]; at 0.00488 µM, OCI-C5x cells, without rucaparib",123% (inactive)
same,viability,"[13]; at 0.00488 µM, OCI-P5x cells, with rucaparib 20 µM, 100% = cells with rucaparib alone",92.4% (active)
same,viability,"[13]; at 0.00488 µM, OCI-P5x cells, without rucaparib",112% (inactive)
same,viability,"[13]; at 0.0195 µM, OCI-C5x cells, with rucaparib 10 µM, 100% = cells with rucaparib alone",103% (inactive)
same,viability,"[13]; at 0.0195 µM, OCI-C5x cells, without rucaparib",120% (inactive)
same,viability,"[13]; at 0.0195 µM, OCI-P5x cells, with rucaparib 20 µM, 100% = cells with rucaparib alone",99.1% (active)
same,viability,"[13]; at 0.0195 µM, OCI-P5x cells, without rucaparib",115% (inactive)
same,viability,"[13]; at 0.0781 µM, OCI-C5x cells, with rucaparib 10 µM, 100% = cells with rucaparib alone",90.4% (active)
same,viability,"[13]; at 0.0781 µM, OCI-C5x cells, without rucaparib",125% (inactive)
same,viability,"[13]; at 0.0781 µM, OCI-P5x cells, with rucaparib 20 µM, 100% = cells with rucaparib alone",89.5% (active)
same,viability,"[13]; at 0.0781 µM, OCI-P5x cells, without rucaparib",107% (inactive)
same,viability,"[13]; at 0.313 µM, OCI-C5x cells, with rucaparib 10 µM, 100% = cells with rucaparib alone",93.3% (active)
same,viability,"[13]; at 0.313 µM, OCI-C5x cells, without rucaparib",116% (inactive)
same,viability,"[13]; at 0.313 µM, OCI-P5x cells, with rucaparib 20 µM, 100% = cells with rucaparib alone",88.3% (active)
same,viability,"[13]; at 0.313 µM, OCI-P5x cells, without rucaparib",108% (inactive)
same,viability,"[13]; at 1.25 µM, OCI-C5x cells, with rucaparib 10 µM, 100% = cells with rucaparib alone",95.9% (active)
same,viability,"[13]; at 1.25 µM, OCI-C5x cells, without rucaparib",122% (inactive)
same,viability,"[13]; at 1.25 µM, OCI-P5x cells, with rucaparib 20 µM, 100% = cells with rucaparib alone",92.7% (active)
same,viability,"[13]; at 1.25 µM, OCI-P5x cells, without rucaparib",110% (inactive)
same,viability,"[13]; at 5 µM, OCI-C5x cells, with rucaparib 10 µM, 100% = cells with rucaparib alone",94.4% (active)
same,viability,"[13]; at 5 µM, OCI-C5x cells, without rucaparib",132% (inactive)
same,viability,"[13]; at 5 µM, OCI-P5x cells, with rucaparib 20 µM, 100% = cells with rucaparib alone",39.1% (active)
same,viability,"[13]; at 5 µM, OCI-P5x cells, without rucaparib",60.5% (active)
same,inhibition,"[14]; at 0.5 µM, stronger effect = higher value",-45.2% (inactive)
same,inhibition,"[14]; measured here: combination with BGB IC20, at 0.005 µM",-29.7%
same,inhibition,"[14]; measured here: combination with BGB IC40, at 0.005 µM",-42%
same,inhibition,"[14]; measured here: combination with BGB IC40, at 0.05 µM",-7.74%
same,inhibition,"[14]; measured here: combination with cisplatin, at 0.5 µM, stronger effect = higher value",-52.3%
same,inhibition,"[14]; measured here: combination with cisplatin, at 5 µM, stronger effect = higher value",23.5%
same,inhibition,"[15]; BGB combo, at 5 µM",18.5%
same,inhibition,[15]; at 0.5 µM,22.6% (inactive)
same,inhibition,"[15]; cisplatin combo, at 5 µM",37%
same,inhibition,"[15]; measured here: with BGB IC20 combination, at 0.5 µM",13.7%
same,inhibition,"[15]; measured here: with cisplatin IC20 combination, at 0.5 µM",24.2%
same,inhibition,"[15]; single agent, at 5 µM",45%
same,inhibition,"[16]; BGB IC20 combo, at 0.005 µM",-5.45%
same,inhibition,"[16]; BGB IC40 combo, at 0.005 µM",3.46%
same,inhibition,"[16]; BGB IC40 combo, at 0.05 µM",30.7%
same,inhibition,[16]; at 0.5 µM,-2.76% (inactive)
same,inhibition,"[16]; cisplatin combo, at 0.05 µM",27.3%
same,inhibition,"[16]; cisplatin combo, at 0.5 µM",-19.5%
same,inhibition,"[16]; cisplatin combo, at 5 µM",2.87%
same,inhibition,"[16]; measured here: 5 uM single agent, at 5 µM",5.64%
same,inhibition,[17]; at 0.5 µM,10.5% (inactive)
same,inhibition,"[17]; measured here: with BGB IC20, at 0.5 µM",11.8%
same,inhibition,"[17]; measured here: with BGB IC20, at 5 µM",42.2%
same,inhibition,"[17]; measured here: with cisplatin IC20, at 0.5 µM",8.49%
same,inhibition,"[17]; measured here: with cisplatin IC20, at 5 µM",30.2%
same,inhibition,"[17]; single agent, at 5 µM",46.6%
same,inhibition,[18]; at 0.5 µM,1.41% (inactive)
same,inhibition,"[18]; measured here: BGB combination, at 0.5 µM",-2.21%
same,inhibition,"[18]; measured here: BGB combination, at 5 µM",-3.92%
same,inhibition,"[18]; measured here: cisplatin combination, at 0.5 µM",-6.73%
same,inhibition,"[18]; measured here: cisplatin combination, at 5 µM",-16.3%
same,inhibition,[19]; at 0.5 µM,10.3% (inactive)
same,inhibition,"[19]; cisplatin combination, at 0.5 µM",14.9%
same,inhibition,"[19]; cisplatin combination, at 5 µM",-88.1%
same,inhibition,"[19]; measured here: BGB IC40 combination 0.05 uM, at 0.05 µM",3%
same,inhibition,"[19]; single agent, at 5 µM",29.8%
same,inhibition,[20]; at 0.5 µM,9.76% (inactive)
same,inhibition,"[20]; cisplatin combo, at 5 µM",16.5%
same,inhibition,"[20]; measured here: BGB IC40 combination, at 0.05 µM",-25%
same,inhibition,"[20]; measured here: combination with cisplatin, at 0.5 µM",0.78%
same,inhibition,"[20]; single agent, at 5 µM",15.1%
Cc1ccc(C(N)=O)cc1Nc1nccc(-c2cn(C(C)C)c3cnccc23)n1,AC50,[1],9.34 µM (active)
same,AC50,[2],18.7 µM (active)
same,AC50,[3],9.35 µM (active)
same,AC50,[4],8.33 µM (active)
same,AC50,[5],11.8 µM (active)
same,AC50,[6],7.42 µM (active)
same,AC50,[7],13.2 µM (active)
same,IC50,[9],11.8 µM (active)
CCCNC(=O)[C@H]1O[C@@H]1C(=O)N[C@H](C(=O)N1CCC[C@H]1C(=O)OC)C(C)CC (stereo partly specified),AC50,[1],16.6 µM (active)
same,AC50,[2],16.6 µM (active)
same,AC50,[3],16.6 µM (active)
same,AC50,[4],16.6 µM (active)
same,AC50,[5],11.8 µM (active)
same,AC50,[6],13.2 µM (active)
same,AC50,[7],10.5 µM (active)
same,AC50,[8],11.8 µM (active)
same,fold change,[10]; [21],0.991 (inactive)
same,fold change,[10]; [22],1.21
same,cell count,[10]; [23],4190
same,cell count,[10]; [24],4230
